D1 ag: Allosteric Agonists of the Human D1 Dopamine Receptor: qHTS; D(1A) dopamine receptor (Homo sapiens), P21728; HEK293 T-REx D1 cells, calcium flux, agonist mode; activation, % at 2 µM; 360,000 compounds, 1% hits; in the data active = activation above about 30%; also: 0% is about no effect
Target sequence (P21728 whole entry, looked up): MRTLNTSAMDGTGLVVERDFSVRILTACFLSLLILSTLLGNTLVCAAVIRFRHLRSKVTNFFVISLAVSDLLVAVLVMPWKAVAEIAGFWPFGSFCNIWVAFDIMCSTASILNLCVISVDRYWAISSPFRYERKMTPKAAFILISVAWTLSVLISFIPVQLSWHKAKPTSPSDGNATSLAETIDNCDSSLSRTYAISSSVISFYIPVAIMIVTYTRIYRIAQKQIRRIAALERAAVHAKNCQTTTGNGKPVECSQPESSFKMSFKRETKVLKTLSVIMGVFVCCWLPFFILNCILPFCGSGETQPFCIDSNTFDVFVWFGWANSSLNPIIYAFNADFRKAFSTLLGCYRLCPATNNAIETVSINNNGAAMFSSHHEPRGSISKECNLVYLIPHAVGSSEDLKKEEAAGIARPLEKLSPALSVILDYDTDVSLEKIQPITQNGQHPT
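Agonism was scored from calcium flux recorded over 180 s (1 read/s) after pintool compound addition, following a 10-cycle baseline. Cells were inducible force-coupled HEK293 TREx D1, plated overnight at 30 C and loaded with no-wash calcium dye.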
D1 antag: Antagonist of Human D 1 Dopamine Receptor: qHTS; 360,000 compounds, 3.2% hits; D(1A) dopamine receptor (Homo sapiens), P21728; AID 504652, 2011; HEK293 TREx D1 cells, calcium flux, dopamine EC80; stronger effect = lower value; activity change, negative = inhibition, % at 10 µM; in the data active = activity change below about -30%; also: % is scaled to controls: 0 for no effect and ±100 for the full control effect
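After overnight tetracycline induction at 30 C, force-coupled D1 HEK293 cells took up a no-wash calcium dye at room temperature. Compounds were added and monitored 180 s, and the response to EC80 dopamine was then recorded.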
TRPV1 PAM: HTS Assay for Compounds that Act as Potentiators of the Vanilloid Receptor 1; TRPV1-expressing cells, Fluo-8 calcium influx, capsaicin EC20 potentiation; potentiation, % at 8.33 µM; 320,000 compounds, 0.02% hits; in the data active = potentiation above about 80%; inconclusive = between about 30% and that limit; also: 0% is about no effect
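TRPV1-expressing cells were cultured overnight at 35.5C and loaded with Fluo-8 calcium dye for 40 to 90 min at room temperature. After a 10 s baseline, compound was added and calcium influx was read kinetically for 3 min (ex 480/em 520 nm).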
TRPV1 agonist: HTS Assay for Compounds that Act as Agonists of the Vanilloid Receptor 1; Transient receptor potential cation channel subfamily V member 1 (Homo sapiens), Q8NER1; TRPV1-expressing cells, Fluo-8 calcium influx, agonist mode; activation, % at 8.33 µM; 320,000 compounds, 0.19% hits; AID 540275, 2011; in the data active = activation above about 80%; inconclusive = between about 30% and that limit; also: 0% is about no effect
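TRPV1-expressing cells were cultured overnight at 35.5C and loaded with Fluo-8 calcium dye for 40 to 90 min at room temperature. After a 10 s baseline, compound was added and calcium influx was read kinetically for 3 min (ex 480/em 520 nm).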
D1 potentiator: Potentiators of Human D1 Dopamine Receptor: qHTS; D(1A) dopamine receptor (Homo sapiens), P21728; HEK293 TREx D1 cells, calcium flux, dopamine EC20 potentiation; potentiation, % at 10 µM; 360,000 compounds, 0.036% hits; in the data active = potentiation above about 30%; also: 0% is about no effect
* marks the source's active call; other numbers are inactive results; i = inactive; ? = inconclusive; . = no result given. Most compounds without a hit are left out; they make up all but 4.2% or so of the library.

SMILES	D1 ag	D1 antag	TRPV1 PAM	TRPV1 agonist	D1 potentiator
O=c1n(Cc2cccc(F)c2)c2ccccc2c2nc(-c3ccccc3)nn12	-0.4	-53.2*	.	.	0.0
O=C(CN1C(=O)NC2(CCCCC2)C1=O)Nc1cccc(S(=O)(=O)N2CCOCC2)c1	6.7	23.2	0.3	-0.2	-3.6
CCCCn1c(C)cc2c(c1=O)[C@H]1O[C@](CCCC)(Cc3c1ccc1ccccc31)O2	0.6	9.5	i	i	4.0
CCCCn1nnnc1SCC(=O)NCc1ccco1	2.5	-33.0*	-8.8	6.5	-10.7
Cc1ccc2c(CC(=O)Nc3c(C)n(C)n(-c4ccccc4)c3=O)coc2c1	0.2	-80.1*	4.7	-1.2	-3.2
Cc1cc2oc(C(=O)N(Cc3ccc(N(C)C)cc3)Cc3ccco3)c(C)c2cc1Cl	-1.5	-4.7	.	.	-0.8
COc1ccc(F)cc1CN1CCN(CC(=O)Nc2ccccc2C(=O)NC2CC2)CC1	1.2	-36.8*	11.1	-1.3	-6.8
Cc1c(NC(=O)/C(C#N)=C/c2ccc(-c3cccc(Cl)c3)o2)c(=O)n(-c2ccccc2)n1C	-0.5	-37.8*	6.2	-1.4	-10.1
CCN(c1ccc(N=Cc2c(O)n(Cc3ccc(OC)cc3)c(=O)c3ccccc23)cc1)C(C)C	57.5*	-1.1	-7.2	0.5	4.8
Nc1cnccc1C(=O)O	32.1*	-3.0	-8.9	6.5	6.0
CC(=O)c1cccc(NC(=S)N2CCc3ccccc32)c1	2.1	-31.7*	-9.8	11.4	0.8
CN(Cc1ccccc1)C(=O)c1ccc(NC(=O)Cc2cccc(NC(=O)C3CCN(C(=O)C4CCCCC4)CC3)c2)cc1	0.8	-5.5	-2.2	2.5	2.2
COC(=O)Cc1cc(=O)[nH]c(/N=C(\N)Nc2ccc(C)cc2C)n1	5.4	-31.9*	14.5	1.5	-9.2
Cc1ccn2cc(-c3ccc(C)c(NS(=O)(=O)c4ccc(Cl)cc4)c3)nc2c1	1.0	-0.1	.	.	2.2
CCCc1nn(-c2cc(Cl)ccc2OC)c2c1C(=O)CCC2	3.7	-46.2*	-43.6	?	1.8
O=C(Nc1ccc2ccccc2c1)C(c1ccccc1)C1CCCC1 (stereo not given)	3.8	-23.2	4.2	?	-9.6
Cc1cccc(CNC(=O)Cn2nc(C)c3nn(-c4ccc(Cl)cc4)c(C)c3c2=O)c1	1.5	5.6	.	.	-1.9
CCc1ccc(-n2c(=O)c3c4c(sc3n(Cc3cc(=O)n5c(C)cccc5n3)c2=O)CCC4)cc1	-1.6	6.9	.	.	5.8
COC(=O)c1ccc(N2CCc3ccccc32)c([N+](=O)[O-])c1	-0.4	-14.3	8.3	1.0	3.4
Cn1c(=O)oc2cc(S(=O)(=O)N3CCCC(C(=O)N4CCN(c5cccc(Cl)c5)CC4)C3)ccc21 (stereo not given)	5.9	-31.7*	.	.	-2.8
COCCCNC(=O)NC(CCC(C)C)c1c(-n2cccc2)sc2c1CCN(C)C2 (stereo not given)	0.9	-1.7	.	.	-1.5
CC(C)Sc1ncc(Cl)c(C(=O)N(Cc2ccc(N(C)C)cc2)C2CCS(=O)(=O)C2)n1 (stereo not given)	2.8	7.8	.	.	0.7
CC(=O)Nc1cccc2c1C(=O)N(c1ccccc1C)C2=O	0.1	-5.3	16.8	0.5	-2.5
COc1ccccc1N1CCN(C(=O)c2cc(-c3ccc(C)cc3)on2)CC1	1.9	-44.6*	22.0	-6.8	-4.3
Cc1cc(C)n2cc(CSc3ccc(Br)cc3)nc2n1	2.9	-2.1	15.3	-1.2	4.7
SMILES	D1 ag	D1 antag	TRPV1 PAM	TRPV1 agonist	D1 potentiator
COCc1cc(C)n(CC(=O)Nc2cccc(C(C)=O)c2)c(=O)c1C#N	-0.1	-9.4	.	.	-2.8
Cc1ccc(-c2cccc(C3CC=CC4C3C(=O)N(Cc3ccccc3)C4c3cc(C)ccc3F)c2)cc1 (stereo not given)	1.8	-66.5*	-23.5	-2.4	-9.5
CC(=O)Nc1ccc(/C=C/c2nc3ccccc3o2)cc1	3.7	-9.1	-17.5	4.0	-5.2
COc1ccccc1OCCNC(=O)CCNC(=O)c1ccccc1OC	0.5	-4.5	6.6	0.0	-0.8
CCN1CCN(CCCNC(=O)c2ccc3c(c2)NC(=O)c2ccccc2S3)CC1	-0.6	-10.8	-4.3	7.2	4.3
COc1ccc(-c2nc(CN3CCC(C(=O)NCc4ccc(F)cc4)CC3)c(C)o2)cc1OC	0.3	-1.3	.	.	-2.6
CCCS(=O)(=O)N1CCN(S(=O)(=O)c2ccccc2[N+](=O)[O-])CC1	5.3	1.1	-16.2	5.8	-7.6
CN(C(=O)CSc1nc2ncccc2o1)c1ccc(F)cc1	0.5	7.5	.	.	-0.6
COc1ccc(/C=C2\CCc3ccccc3C2=O)cc1Cn1cccn1	17.6	-48.9*	-4.8	?	-8.8
CN1CCC/C1=C/C=C1\SC(=S)NC1=O	80.9*	9.9	-2.8	29.5	-0.9
Fc1ccc(C(CCCn2nnc(-c3cccnc3)n2)c2ccc(F)cc2)cc1	17.0	-30.1*	-9.0	4.0	-6.5
CN(C)CCCN1c2ccccc2Sc2ccc(C(F)(F)F)cc21	55.4*	-78.7*	4.9	6.2	-4.8
O=C(Cn1ccn(-c2ccc(F)c(F)c2)c(=O)c1=O)Nc1ccccc1F	2.2	4.8	.	.	-4.2
O=C(CCCCl)Oc1ccc2cc(-c3ccc4ccccc4n3)c(=O)oc2c1	50.9*	-3.6	11.2	13.0	-2.9
CCc1ccc(S(=O)(=O)NCCc2csc(C)n2)s1	0.9	-37.3*	-5.7	-1.6	-0.7
CCCCn1c(=O)c2oc3ccccc3c2n(CC(=O)Nc2cccc(Cl)c2C)c1=O	0.0	1.6	.	.	-1.7
Oc1ccc2ccccc2c1C=Nc1ccc(N2CCOCC2)cc1	52.3*	2.2	0.9	20.5	-6.3
COc1cccc(-n2nnc(S(=O)(=O)c3ccc(C)cc3)c2N)c1	13.5	-35.9*	-18.0	8.6	0.6
O=C(Nc1cccc(C(=O)N2CCCc3ccccc32)c1)c1ccccc1	0.8	-36.9*	-1.1	?	-8.1
Cc1n[nH]c(=O)nc1NC1CCCCC1	0.5	-43.9*	-9.0	1.3	1.8
COc1ccc(CCNCC(O)COc2cccc(Br)c2)cc1 (stereo not given)	30.0*	-0.7	-4.4	12.1	5.2
Cn1c(=O)oc2cc(S(=O)(=O)NC(Cc3ccccc3)C(=O)Nc3ccc(F)cc3)ccc21 (stereo not given)	0.7	-7.0	.	.	0.9
CCOC(=O)c1ccc(Cl)c(NC(=O)c2ccc(-c3ccccc3)cc2)c1	3.1	-15.1	20.0	-0.8	-6.2

Source: PubChem BioAssay
